Measurements reported in PubChem BioAssay AID1159580 (chemical genetic matrix, 2015).
In all, about 5,500 compounds went through this assay and about 2,000 (36%) were called active. Roughly 18% stayed inconclusive and do not appear here. Rule as the data show it: active = normalized growth mostly below about 0.91 (no sharp cut-off); inconclusive = no clear call, values can overlap the other calls; inactive = mostly above about 0.92. Some of the results follow.

Test: chemical genetic growth profiling, strain panel (AID 1159580);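 also: tested at 20 µM; growth read once vehicle control cultures reached saturation at 30 °C; 1 = growth at the plate median or of vehicle wells; lower values mean less growth of the strain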
Settings: growth OD

Measured: normalized growth

COc1cc(/C=C/C(=O)O)cc(OC)c1OC
inactive: S. cerevisiae deletion strains, locus YJR043C, strain POL32, stronger effect = lower value 0.999 | S. cerevisiae deletion strains, locus YJR066W, strain TOR1, stronger effect = lower value 1.02 | S. cerevisiae deletion strains, locus YKL009W, strain mrt4, stronger effect = lower value 1.03 | S. cerevisiae deletion strains, locus YKL068W, stronger effect = lower value 1.02 | S. cerevisiae deletion strains, locus YKL085W, strain MDH1 (second series), stronger effect = lower value 1.01 | S. cerevisiae deletion strains, locus YKL085W, strain MDH1, stronger effect = lower value 1.01 | S. cerevisiae deletion strains, locus YKL160W, strain elf1, stronger effect = lower value 0.985 | S. cerevisiae deletion strains, locus YKR001C, strain vps1, stronger effect = lower value 1 | S. cerevisiae deletion strains, locus YKR026C, strain gcn3, stronger effect = lower value 0.985 | S. cerevisiae deletion strains, locus YKR091W, strain srl3, stronger effect = lower value 0.98 | S. cerevisiae deletion strains, locus YLL001W, strain dnm1, stronger effect = lower value 0.969 | S. cerevisiae deletion strains, locus YLL026W, stronger effect = lower value 0.995 | S. cerevisiae deletion strains, locus YLL041C, strain sdh2, stronger effect = lower value 0.999 | S. cerevisiae deletion strains, locus YLR027C, strain aat2, stronger effect = lower value 0.998 | S. cerevisiae deletion strains, locus YLR039C, strain RIC1, stronger effect = lower value 1.04 | S. cerevisiae deletion strains, locus YLR058C, strain SHM2, stronger effect = lower value 1.02 | S. cerevisiae deletion strains, locus YLR102C, strain apc9, stronger effect = lower value 1.02 | S. cerevisiae deletion strains, locus YLR113W, strain HOG1, stronger effect = lower value 1.03 | S. cerevisiae deletion strains, locus YLR221C, strain rsa3, stronger effect = lower value 1 | S. cerevisiae deletion strains, locus YLR258W, strain gsy2, stronger effect = lower value 0.993 | S. cerevisiae deletion strains, locus YLR262C, strain YPT6 (second series), stronger effect = lower value 0.994 | S. cerevisiae deletion strains, locus YLR262C, strain YPT6, stronger effect = lower value 1.01 | S. cerevisiae deletion strains, locus YLR268W, strain sec22, stronger effect = lower value 1.02 | S. cerevisiae deletion strains, locus YLR320W, strain mms22, stronger effect = lower value 0.995 | S. cerevisiae deletion strains, locus YLR330W, strain CHS5, stronger effect = lower value 1.01 | S. cerevisiae deletion strains, locus YLR342W, strain FKS1 (second series), stronger effect = lower value 0.999 | S. cerevisiae deletion strains, locus YLR342W, strain FKS1, stronger effect = lower value 0.986 | S. cerevisiae deletion strains, locus YLR357W, strain rsc2, stronger effect = lower value 0.993 | S. cerevisiae deletion strains, locus YLR370C, strain arc18, stronger effect = lower value 0.992 | S. cerevisiae deletion strains, locus YLR371W, strain rom2, stronger effect = lower value 1.06 | S. cerevisiae deletion strains, locus YLR384C, strain iki3, stronger effect = lower value 0.986 | S. cerevisiae deletion strains, locus YLR418C, strain cdc73, stronger effect = lower value 0.975 | S. cerevisiae deletion strains, locus YML016C, strain PPZ1, stronger effect = lower value 1.01 | S. cerevisiae deletion strains, locus YML032C, strain rad52, stronger effect = lower value 1.03 | S. cerevisiae deletion strains, locus YML120C, strain ndi1, stronger effect = lower value 1 | S. cerevisiae deletion strains, locus YML124C, strain tub3, stronger effect = lower value 1.02 | S. cerevisiae deletion strains, locus YMR058W, strain fet3, stronger effect = lower value 0.997 | S. cerevisiae deletion strains, locus YMR078C, strain ctf18, stronger effect = lower value 1.05 | S. cerevisiae deletion strains, locus YMR125W, strain sto1, stronger effect = lower value 0.965 | S. cerevisiae deletion strains, locus YMR129W, stronger effect = lower value 0.996 | S. cerevisiae deletion strains, locus YMR205C, strain PFK2, stronger effect = lower value 0.984 | S. cerevisiae deletion strains, locus YMR223W, strain ubp8, stronger effect = lower value 1.04 | S. cerevisiae deletion strains, locus YMR231W, strain pep5, stronger effect = lower value 0.981 | S. cerevisiae deletion strains, locus YMR263W, strain SAP30, stronger effect = lower value 1.01 | S. cerevisiae deletion strains, locus YMR307W, strain GAS1, stronger effect = lower value 1.04 | S. cerevisiae deletion strains, locus YNL067W, strain RPL9B, stronger effect = lower value 1.01 | S. cerevisiae deletion strains, locus YNL071W, strain lat1, stronger effect = lower value 0.991 | S. cerevisiae deletion strains, locus YNL183C, strain NPR1, stronger effect = lower value 1.03 | S. cerevisiae deletion strains, locus YNL209W, strain ssb2, stronger effect = lower value 0.996 | S. cerevisiae deletion strains, locus YNL233W, strain BNI4, stronger effect = lower value 0.999 | S. cerevisiae deletion strains, locus YNL248C, strain rpa49, stronger effect = lower value 1 | S. cerevisiae deletion strains, locus YNL250W, strain rad50, stronger effect = lower value 1.02 | S. cerevisiae deletion strains, locus YNL271C, strain bni1, stronger effect = lower value 1.02 | S. cerevisiae deletion strains, locus YNL298W, strain CLA4, stronger effect = lower value 1.03 | S. cerevisiae deletion strains, locus YNL307C, strain MCK1, stronger effect = lower value 1.02 | S. cerevisiae deletion strains, locus YNL322C, strain KRE1 (second series), stronger effect = lower value 0.99 | S. cerevisiae deletion strains, locus YNL322C, strain KRE1, stronger effect = lower value 1.01 | S. cerevisiae deletion strains, locus YNR049C, strain mso1, stronger effect = lower value 0.988 | S. cerevisiae deletion strains, locus YNR052C, strain pop2, stronger effect = lower value 1.01 | S. cerevisiae deletion strains, locus YOL006C, strain TOP1, stronger effect = lower value 1.04 | S. cerevisiae deletion strains, locus YOL012C, strain htz1 1.26 | S. cerevisiae deletion strains, locus YOL147C, strain pex11, stronger effect = lower value 1.02 | S. cerevisiae deletion strains, locus YOR001W, strain rrp6, stronger effect = lower value 1.03 | S. cerevisiae deletion strains, locus YOR061W, strain CKA2, stronger effect = lower value 1.02 | S. cerevisiae deletion strains, locus YOR069W, strain VPS5, stronger effect = lower value 1.01 | S. cerevisiae deletion strains, locus YOR070C, strain gyp1, stronger effect = lower value 0.991 | S. cerevisiae deletion strains, locus YOR080W, strain dia2, stronger effect = lower value 0.983 | S. cerevisiae deletion strains, locus YOR083W, strain WHI5, stronger effect = lower value 0.972 | S. cerevisiae deletion strains, locus YOR106W, strain vam3, stronger effect = lower value 0.961 | S. cerevisiae deletion strains, locus YOR136W, strain idh2, stronger effect = lower value 1.01 | S. cerevisiae deletion strains, locus YOR144C, strain elg1, stronger effect = lower value 1.01 | S. cerevisiae deletion strains, locus YOR184W, strain ser1, stronger effect = lower value 1.04 | S. cerevisiae deletion strains, locus YOR231W, strain MKK1, stronger effect = lower value 1.06 | S. cerevisiae deletion strains, locus YOR265W, strain rbl2, stronger effect = lower value 0.983 | S. cerevisiae deletion strains, locus YOR270C, strain vph1, stronger effect = lower value 0.998 | S. cerevisiae deletion strains, locus YOR290C, strain snf2, stronger effect = lower value 0.954 | S. cerevisiae deletion strains, locus YOR316C, strain cot1, stronger effect = lower value 1.02 | S. cerevisiae deletion strains, locus YPL051W, strain arl3, stronger effect = lower value 1 | S. cerevisiae deletion strains, locus YPL078C, strain atp4, stronger effect = lower value 0.987 | S. cerevisiae deletion strains, locus YPL106C, strain sse1, stronger effect = lower value 0.972 | S. cerevisiae deletion strains, locus YPL240C, strain hsp82, stronger effect = lower value 0.989 | S. cerevisiae deletion strains, locus YPL256C, strain CLN2, stronger effect = lower value 0.999 | S. cerevisiae deletion strains, locus YPR119W, strain clb2, stronger effect = lower value 1.03 | S. cerevisiae deletion strains, locus YPR141C, strain kar3, stronger effect = lower value 1.03 | S. cerevisiae deletion strains, locus YPR163C, strain tif3, stronger effect = lower value 1.03 | S. cerevisiae deletion strains, locus YPR167C, strain met16, stronger effect = lower value 1.02 | S. cerevisiae deletion strains, strain wtn01, stronger effect = lower value 1.01 | S. cerevisiae strains, strain wild type, stronger effect = lower value 1.01
